The results in this text go back to PubChem BioAssay (NCI).

Test [1] can be described thus: NCI Yeast Anticancer Drug Screen. Data for the rad50 strain (AID 155).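 Also: 0% = growth of vehicle-only cultures of the same strain.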 The following applies: S. cerevisiae rad50 strain growth inhibition, stronger effect = higher value. Put shortly: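 Compounds were tested on a yeast strain with an engineered DNA damage repair alteration; the reported value is growth inhibition normalised to vehicle treatment.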
The nature of test [2]: NCI Yeast Anticancer Drug Screen. Data for the mec2-1 strain (AID 157). The following applies: S. cerevisiae mec2-1 strain, stronger effect = higher value. The method in brief:
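Each compound was tested on mec2-1 yeast, a strain altered in DNA damage repair or cell cycle control. Growth inhibition is reported relative to vehicle.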

A short description of test [3]: NCI Yeast Anticancer Drug Screen. Data for the sgs1 mgt1 strain (AID 161).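 Also: 0% = growth of cultures given vehicle only.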 The following applies: S. cerevisiae sgs1 mgt1 strain, stronger effect = higher value. The method in brief: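 Test agents were incubated with a DNA-repair-mutant yeast strain. Growth was then read and compared against vehicle-treated controls.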
Test [4] can be described thus: NCI Yeast Anticancer Drug Screen. Data for the cln2 rad14 strain (AID 165).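 Also: 0% = growth equal to vehicle treated cultures.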 The following applies: S. cerevisiae cln2 rad14 strain, stronger effect = higher value. Put shortly: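 Test compounds were added to cln2 rad14 yeast cultures; inhibition of growth was then determined by comparison with vehicle treatment.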
The nature of test [5]: NCI Yeast Anticancer Drug Screen. Data for the bub3 strain (AID 167). The following applies: S. cerevisiae bub3 mutant strain, stronger effect = higher value. The method in brief: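 Growth of a checkpoint-deficient yeast mutant is measured after compound exposure. Values represent inhibition relative to vehicle.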
The nature of test [6]: NCI Yeast Anticancer Drug Screen. Data for the mlh1 rad18 strain (AID 175). The following applies: S. cerevisiae mlh1 rad18 strain growth inhibition, stronger effect = higher value. Put shortly:
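Inhibition values reflect reduced growth of mutant yeast versus vehicle-treated controls following compound exposure; the mutations affect DNA damage repair.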

[7] abbreviates: at 5.0 µM (retest, dose inferred, filed as 0.5).
Setting [8] is: at 50.0 µM (retest, dose inferred, filed as 5.0).

SMILES strings stand for the structures. The panel holds about 79,000 compounds, 15% with a hit somewhere; the sample as a whole holds those more often. A number with no mark means an inactive call. Activity calls are given as the source filed them. Rule as the data show it: active = growth inhibition above about 70%; inactive = the rest.

Take `COc1cc([N+](=O)[O-])c2ncccc2c1[N+](=O)[O-]`: the growth inhibition is -1% in test [1] (setting [7]); 23% in test [1] (setting [8]); 85% (active) in test [1] (at 50.0 µM); -5% in test [2] (setting [7]); 13% in test [2] (setting [8]); 52.4% in test [2] (at 50.0 µM). Further, the growth inhibition in test [3] (setting [7]) is -2%; in test [3] (setting [8]) it was 26%; in test [3] (at 50.0 µM) it was 74.5% (active); in test [4] (setting [7]), -5%; in test [4] (setting [8]), -9%; in test [4] (at 50.0 µM) it was 53.6%. Also, the growth inhibition in test [5] (setting [7]) was -11%; in test [5] (setting [8]), 12%; in test [5] (at 50.0 µM), 39.4%; in test [6] (setting [7]), 13%; in test [6] (setting [8]) it was 45%; in test [6] (at 50.0 µM), 93.6% (active).

Take `Oc1cc(Cl)c(Cl)cc1Cl.[Cu+2]`: the growth inhibition in test [1] (setting [7]) was 78% (active); in test [1] (setting [8]) it was 96% (active); in test [1] (at 50.0 µM), 99% (active); in test [2] (setting [7]) it was 45%; in test [2] (setting [8]), 98% (active); in test [2] (at 50.0 µM) it was 98.9% (active). Also, the growth inhibition is 48% in test [3] (setting [7]); 70% (active) in test [3] (setting [8]); 99.3% (active) in test [3] (at 50.0 µM); 21% in test [4] (setting [7]); 98% (active) in test [4] (setting [8]); 97.7% (active) in test [4] (at 50.0 µM). For the same compound, the growth inhibition in test [5] (setting [7]) was 97% (active); in test [5] (setting [8]), 97% (active); in test [5] (at 50.0 µM), 99% (active); in test [6] (setting [7]), 91% (active); in test [6] (setting [8]), 97% (active); in test [6] (at 50.0 µM) it was 99.2% (active).

Take `[Pt].c1ccc([PH+](c2ccccc2)c2ccccc2)cc1.c1ccc([PH+](c2ccccc2)c2ccccc2)cc1.c1ccc([PH+](c2ccccc2)c2ccccc2)cc1.c1ccc([PH+](c2ccccc2)c2ccccc2)cc1`: the growth inhibition in test [1] (setting [7]) was 31%; in test [1] (setting [8]), 62%; in test [1] (at 50.0 µM), 68.5%; in test [2] (setting [7]), 27%; in test [2] (setting [8]) it was 61%; in test [2] (at 50.0 µM), 42.7%. Moreover, the growth inhibition was 40% in test [3] (setting [7]); 82% (active) in test [3] (setting [8]); 62.3% in test [3] (at 50.0 µM); 49% in test [4] (setting [7]); 55% in test [4] (setting [8]); 64% in test [4] (at 50.0 µM). In addition, the growth inhibition in test [5] (setting [7]) is 42%; in test [5] (setting [8]), 54%; in test [5] (at 50.0 µM), 62.5%; in test [6] (setting [7]), 27%; in test [6] (setting [8]) it was 86% (active); in test [6] (at 50.0 µM) it was 41.5%.

Regarding `O=[N+]([O-])/C=C\C(Cl)(Cl)Cl`, the growth inhibition in test [1] (setting [7]) is 74% (active); in test [1] (setting [8]) it was 99% (active); in test [1] (at 50.0 µM) it was 91.7% (active); in test [2] (setting [7]), 72% (active); in test [2] (setting [8]), 99% (active); in test [2] (at 50.0 µM), 92.7% (active). Moreover, the growth inhibition is 73% (active) in test [3] (setting [7]); 99% (active) in test [3] (setting [8]); 92.2% (active) in test [3] (at 50.0 µM); 82% (active) in test [4] (setting [7]); 99% (active) in test [4] (setting [8]); 91.5% (active) in test [4] (at 50.0 µM). In addition, the growth inhibition is 92% (active) in test [5] (setting [7]); 99% (active) in test [5] (setting [8]); 90.5% (active) in test [5] (at 50.0 µM); 74% (active) in test [6] (setting [7]); 99% (active) in test [6] (setting [8]); 91.3% (active) in test [6] (at 50.0 µM).

As to `O=C1C(C(Nc2ccccc2)c2ccccc2)=C([O-])c2ccccc21.O=C1C(C(Nc2ccccc2)c2ccccc2)=C([O-])c2ccccc21.[Co+2]` (configuration not stated), the growth inhibition in test [1] (setting [7]) is 66%; in test [1] (setting [8]), 61%; in test [1] (at 50.0 µM) it was 73.7% (active); in test [2] (setting [7]), 42%; in test [2] (setting [8]) it was 62%; in test [2] (at 50.0 µM) it was 55.6%. The growth inhibition in test [3] (setting [7]) is 42%; in test [3] (setting [8]), 51%; in test [3] (at 50.0 µM) it was 73% (active); in test [4] (setting [7]) it was 41%; in test [4] (setting [8]) it was 40%; in test [4] (at 50.0 µM) it was 35%. In addition, the growth inhibition in test [5] (setting [7]) was 56%; in test [5] (setting [8]) it was 54%; in test [5] (at 50.0 µM) it was 77.4% (active); in test [6] (setting [7]), 45%; in test [6] (setting [8]), 64%; in test [6] (at 50.0 µM), 65.5%.

Take `Oc1c(Cl)cc(Cl)cc1Cl.[Cu+2]`: the growth inhibition is 6% in test [1] (setting [7]); 95% (active) in test [1] (setting [8]); 99.7% (active) in test [1] (at 50.0 µM); -28% in test [2] (setting [7]); 98% (active) in test [2] (setting [8]); 99.5% (active) in test [2] (at 50.0 µM). Also, the growth inhibition in test [3] (setting [7]) is -4%; in test [3] (setting [8]) it was 94% (active); in test [3] (at 50.0 µM), 99.8% (active); in test [4] (setting [7]), -9%; in test [4] (setting [8]), 97% (active); in test [4] (at 50.0 µM), 98.2% (active). In addition, the results for the growth inhibition in test [6] (setting [7]), in test [6] (setting [8]) and in test [6] (at 50.0 µM) were 0%, 98% (active) and 99.3% (active), respectively.

Take `CC(C)c1oc(=O)cc2c1C(O)C1OC(=O)C3(C)C(O)C4OC4C2(C)C13` (configuration not stated): the growth inhibition in test [1] (setting [7]) was 8%; in test [1] (setting [8]) it was 65%; in test [1] (at 50.0 µM), 31.9%; in test [2] (setting [7]) it was 10%; in test [2] (setting [8]), 81% (active); in test [2] (at 50.0 µM), -10.8%. The growth inhibition in test [3] (setting [7]) is 10%; in test [3] (setting [8]), 72% (active); in test [3] (at 50.0 µM), 25.1%; in test [4] (setting [7]), 19%; in test [4] (setting [8]) it was 71% (active); in test [4] (at 50.0 µM), 15.9%. The growth inhibition in test [5] (setting [7]) is 2%; in test [5] (setting [8]) it was 76% (active); in test [5] (at 50.0 µM), 17.4%; in test [6] (setting [7]) it was 11%; in test [6] (setting [8]), 86% (active); in test [6] (at 50.0 µM) it was 18.4%.

For the compound `O=S(=O)(F)c1ccc(Cl)cc1`, the growth inhibition was 22% in test [1] (setting [7]); 97% (active) in test [1] (setting [8]); 85.5% (active) in test [1] (at 50.0 µM); 4% in test [2] (setting [7]); 84% (active) in test [2] (setting [8]); 20.9% in test [2] (at 50.0 µM). For the same compound, the growth inhibition in test [3] (setting [7]) is 9%; in test [3] (setting [8]), 92% (active); in test [3] (at 50.0 µM), 82.3% (active); in test [4] (setting [7]) it was 3%; in test [4] (setting [8]), 90% (active); in test [4] (at 50.0 µM) it was 49.7%. The growth inhibition in test [5] (setting [7]) is 12%; in test [5] (setting [8]), 97% (active); in test [5] (at 50.0 µM) it was 70.9% (active); in test [6] (setting [7]) it was 13%; in test [6] (setting [8]) it was 98% (active); in test [6] (at 50.0 µM), 90.8% (active).

Regarding `COc1c(Br)cc(/C=C/[N+](=O)[O-])cc1Br`, the growth inhibition in test [1] (setting [7]) is 98% (active); in test [1] (setting [8]), 98% (active); in test [1] (at 50.0 µM) it was 92.4% (active); in test [2] (setting [7]), 99% (active); in test [2] (setting [8]), 99% (active); in test [2] (at 50.0 µM), 91.6% (active). The growth inhibition is 98% (active) in test [3] (setting [7]); 99% (active) in test [3] (setting [8]); 89.8% (active) in test [3] (at 50.0 µM); 96% (active) in test [4] (setting [7]); 97% (active) in test [4] (setting [8]); 90.5% (active) in test [4] (at 50.0 µM). In addition, the growth inhibition in test [5] (setting [7]) is 99% (active); in test [5] (setting [8]), 97% (active); in test [5] (at 50.0 µM), 88.2% (active); in test [6] (setting [7]) it was 98% (active); in test [6] (setting [8]), 98% (active); in test [6] (at 50.0 µM) it was 82.8% (active).

For `COC(=O)C1=C(C(=O)OC)C2(C)OC1c1ccccc12` (configuration not stated), the growth inhibition in test [1] (setting [7]) was -5%; in test [1] (setting [8]) it was 96% (active); in test [1] (at 50.0 µM), 98.2% (active); in test [2] (setting [7]), 4%; in test [2] (setting [8]), 95% (active); in test [2] (at 50.0 µM), 98.1% (active). The growth inhibition was 4% in test [3] (setting [7]); 96% (active) in test [3] (setting [8]); 98% (active) in test [3] (at 50.0 µM); 0% in test [4] (setting [7]); 92% (active) in test [4] (setting [8]); 93.6% (active) in test [4] (at 50.0 µM). For the same compound, the growth inhibition was 7% in test [5] (setting [7]); 98% (active) in test [5] (setting [8]); 97% (active) in test [5] (at 50.0 µM); 14% in test [6] (setting [7]); 95% (active) in test [6] (setting [8]); 98.3% (active) in test [6] (at 50.0 µM).
